Inconclusive results are not listed. Where a call stands in place of a potency, no number is given. Active and inactive are the calls of the source. Unless noted, calls follow the shape of the dose curve; as a rule, active = well fitted inhibition curve with a large enough effect; inconclusive = small, poorly fitted or top-dose-only effect; inactive = flat fitted curve, though single readings scatter.
Tests used:
[1] = S16 Schwann cell PMP22 intronic element beta-lactamase assay (AID 624044; calls by dose curve; also: nearly all actives have a fitted effect of over 15% in size)
In short: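 Beta-lactamase reporter under a PMP22 intronic regulatory element in stable S16 rat Schwann cells; 24 h compound exposure. 460 nm blue signal normalized between DMSO (0%) and potassium clavulanate, with 535 nm FRET tracking viability; curves classed by r2 and response.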

AA1029 = assay: qHTS profiling for inhibitors of Plasmodium falciparum proliferation (AID 504749); also: nearly all actives have a fitted effect of over 60% in size; also: potency is read from the fitted curve at half-maximal effect; conditions: P. falciparum in erythrocytes, SYBR Green DNA, 72 h; series mostly up to 12.8 µM
In short: (§1)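 Fluorescence of SYBR Green-bound parasite DNA, read at 485/535 nm, served as the growth measure. Infected erythrocytes were cultured with compound 72 h; artemisinin (0.29 uM) and DMSO wells defined the normalization range.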

CP194 = assay: as above; conditions: P. falciparum in erythrocytes, SYBR Green DNA, 72 h; series mostly up to 12.8 µM
In short: as §1

CP201 = assay: as above; conditions: P. falciparum in erythrocytes, SYBR Green DNA, 72 h; series mostly up to 12.8 µM
In short: as §1

CP237 = assay: as above; conditions: P. falciparum in erythrocytes, SYBR Green DNA, 72 h; series mostly up to 12.8 µM
In short: as §1

CP252 = assay: as above; conditions: P. falciparum in erythrocytes, SYBR Green DNA, 72 h; series mostly up to 12.8 µM
In short: as §1

CP265 = assay: as above; conditions: P. falciparum in erythrocytes, SYBR Green DNA, 72 h; series mostly up to 12.8 µM
In short: as §1

CP268 = assay: as above; conditions: P. falciparum in erythrocytes, SYBR Green DNA, 72 h; series mostly up to 12.8 µM
In short: as §1

CP286 = assay: as above; conditions: P. falciparum in erythrocytes, SYBR Green DNA, 72 h; series mostly up to 12.8 µM
In short: as §1

CP291 = assay: as above; conditions: P. falciparum in erythrocytes, SYBR Green DNA, 72 h; series mostly up to 12.8 µM
In short: as §1

CP305 = assay: as above; conditions: P. falciparum in erythrocytes, SYBR Green DNA, 72 h; series mostly up to 12.8 µM
In short: as §1

CP325 = assay: as above; conditions: P. falciparum in erythrocytes, SYBR Green DNA, 72 h; series mostly up to 12.8 µM
In short: as §1

CP329 = assay: as above; conditions: P. falciparum in erythrocytes, SYBR Green DNA, 72 h; series mostly up to 12.8 µM
In short: as §1

DFO2036 = assay: as above; conditions: P. falciparum in erythrocytes, SYBR Green DNA, 72 h; series mostly up to 12.8 µM
In short: as §1

DIV17 = assay: as above; conditions: P. falciparum in erythrocytes, SYBR Green DNA, 72 h; series mostly up to 12.8 µM
In short: as §1

DIV30 = assay: as above; conditions: P. falciparum in erythrocytes, SYBR Green DNA, 72 h; series mostly up to 12.8 µM
In short: as §1

ICS = assay: as above; conditions: P. falciparum in erythrocytes, SYBR Green DNA, 72 h; series mostly up to 12.8 µM
In short: as §1

P93_24 = assay: as above; conditions: P. falciparum in erythrocytes, SYBR Green DNA, 72 h; series mostly up to 12.8 µM
In short: as §1

TAB109 = assay: as above; conditions: P. falciparum in erythrocytes, SYBR Green DNA, 72 h; series mostly up to 12.8 µM
In short: as §1

TAB113 = assay: as above; conditions: P. falciparum in erythrocytes, SYBR Green DNA, 72 h; series mostly up to 12.8 µM
In short: as §1

Row | SMILES | Potency [1] | Potency (AA1029) | Potency (CP194) | Potency (CP201) | Potency (CP237) | Potency (CP252) | Potency (CP265) | Potency (CP268) | Potency (CP286) | Potency (CP291) | Potency (CP305) | Potency (CP325) | Potency (CP329) | Potency (DFO2036) | Potency (DIV17) | Potency (DIV30) | Potency (ICS) | Potency (P93_24) | Potency (TAB109) | Potency (TAB113)
1 | C[C@@H](C(=O)O)c1ccc(C(=O)c2ccccc2)s1 | inactive | inactive | inactive | inactive | inactive | inactive | inactive | inactive | inactive | inactive | inactive | inactive | inactive | inactive | inactive | inactive | inactive | inactive | inactive | inactive
2 | NC(=O)c1cc[n+](CC2=C(C(=O)[O-])N3C(=O)[C@@H](NC(=O)Cc4cccs4)[C@@H]3SC2)cc1 | inactive | inactive | inactive | inactive | inactive | inactive | inactive | inactive | inactive |  | inactive | inactive | inactive | inactive | inactive | inactive | inactive | inactive | inactive | inactive
3 | Clc1ccc([C@H](Cn2ccnc2)OCc2csc3c(Cl)cccc23)c(Cl)c1 | inactive |  |  |  | 3.16 µM (active) |  |  | inactive |  |  |  |  |  |  | 7.21 µM (active) | 5.1 µM (active) | 2 µM (active) | 2 µM (active) |  | 
4 | O=C(NC[C@@H](O)CO)c1c(I)c(C(=O)NC[C@@H](O)CO)c(I)c(N(CCO)C(=O)CO)c1I | inactive | inactive | inactive | inactive | inactive | inactive | inactive | inactive | inactive | inactive | inactive | inactive | inactive | inactive | inactive | inactive | inactive | inactive | inactive | inactive
5 | CO[C@H]1[C@@H](OC(N)=O)[C@H](O)[C@@H](Oc2ccc3c(O)c(NC(=O)c4ccc(O)c(CC=C(C)C)c4)c(=O)oc3c2C)OC1(C)C |  | inactive | inactive | inactive | inactive | inactive | inactive | inactive | inactive | inactive | inactive | inactive | inactive | inactive | inactive | inactive | inactive | inactive | inactive | inactive
6 | CN(C)CCOC(=O)[C@@H](c1ccccc1)C1(O)CCCC1 | inactive | inactive | inactive | inactive | 8.91 µM (active) | inactive | inactive | inactive | inactive | inactive | inactive | inactive | inactive | inactive | inactive | inactive | inactive |  | inactive | inactive
7 | COc1ccc(C[C@@](C)(N)C(=O)O)cc1OC | inactive | inactive | inactive | inactive | inactive | inactive | inactive | inactive | inactive | inactive | inactive | inactive | inactive | inactive | inactive | inactive | inactive | inactive | inactive | inactive
8 | CN1CCN([C@@H](c2ccccc2)c2ccc(Cl)cc2)CC1 | inactive |  |  |  | inactive | inactive |  |  | inactive |  | inactive | inactive | inactive | inactive |  |  | 3.16 µM (active) |  | inactive | 
9 | CC(C)NC[C@H]1CCc2cc(CO)c([N+](=O)[O-])cc2N1 |  | inactive | inactive | inactive | inactive | inactive | inactive | inactive | inactive | inactive | inactive | inactive | inactive | inactive | inactive | inactive | inactive | inactive | inactive | inactive
10 | CN(C/C=C\c1ccccc1)Cc1cccc2ccccc12 | inactive | inactive |  | inactive | inactive | inactive | inactive | inactive |  |  | inactive | inactive | inactive | inactive | inactive | inactive | 11.2 µM (active) | inactive | inactive | inactive
11 | CC[C@H](Cc1c(I)cc(I)c(N)c1I)C(=O)O | inactive | inactive | inactive | inactive | inactive | inactive | inactive | inactive | inactive | inactive | inactive | inactive | inactive | inactive | inactive | inactive | inactive | inactive | inactive | inactive
12 | Clc1ccc(CC[C@H](Cn2ccnc2)Sc2c(Cl)cccc2Cl)cc1 | inactive |  | 6.42 µM (active) |  |  |  |  |  |  | 5.73 µM (active) |  |  | 6.42 µM (active) |  | 4.05 µM (active) | 5.73 µM (active) | 1.41 µM (active) | 2.24 µM (active) |  | 3.55 µM (active)
13 | CC(C)(C)NC(=O)[C@@H]1CC[C@@H]2[C@@H]3CC[C@@H]4NC(=O)C=C[C@@]4(C)[C@H]3CC[C@]21C | inactive | inactive | inactive | inactive | inactive | inactive | inactive | inactive | inactive | inactive | inactive | inactive | inactive | inactive | inactive | inactive | inactive | inactive | inactive | inactive
